Shown are actives, neighbours in structure and some others; about 21% of the full set was active somewhere.
Cycloheximide cs: Cycloheximide Counterscreen for Small Molecule Inhibitors of Shiga Toxin; cell reporter, cycloheximide protein synthesis inhibition counterscreen; max response, %; hit rate 12% among 300,000; in the data active = max response mostly above about 13%, no sharp cut-off; inactive = mostly below about 14%; note: read at 38.3 µM for the half of the compounds with a filed dose; 0% is about no effect
Pf growth 48h: Primary qHTS for delayed death inhibitors of the malarial parasite plastid, 48 hour incubation. P. falciparum luciferase growth in erythrocytes, 48 h. Potency, µM (titrated, usually from 28.7 µM), without a hit: at the highest dose activity change, negative = inhibition, hits mostly inhibitors. hit rate 5.9% among 310,000; note: potency is the fitted concentration of half-maximal effect; % is set by controls: 0 for no effect and ±100 for the full control effect
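Luciferase-expressing parasites in RBCs, 2% Hct / 0.1% parasitemia final; RPMI 1640 + 0.5% Albumax; 37 C, 5% CO2, one generation; luminescence read-out, lower signal = inhibition.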
Shiga toxin inh: A qHTS for Small Molecule Inhibitors of Shiga Toxin | Vero cells, Shiga toxin protein synthesis inhibition reporter | inhibition, % at 38.7 µM | hit rate 9.2% among 290,000 | AID 2315, 2010; in the data active = inhibition mostly above about 28%, no sharp cut-off; inactive = mostly below about 43%; note: 0% is about no effect
HCV inh: qHTS Assay for Inhibitors of Hepatitis C Virus (HCV) | Huh7.5.1 HCVcc-Cre infection, luciferase reporter, 44 h | Potency, µM (top dose mostly 41.8 µM), for the others: at the top dose activity change, negative = inhibition, usual class: inhibitors | hit rate 3.4% among 340,000; note: potency is the fitted concentration of half-maximal effect; % is set by controls: 0 for no effect and ±100 for the full control effect
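After 44 h co-culture of compound, cells and HCVcc-Cre (~0.5 moi), substrate is added for 15 min at room temperature and luciferase measured over 15 sec. Cells were seeded at 1,000/well and pre-cultured 4 h.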
HCMV antiviral: qHTS Assay for inhibitors of the human cytomegalovirus (HCMV); hit rate 4.5% among 410,000; activity change, negative = inhibition, % at 57.5 µM; HFF cells, HCMV-luciferase reporter, 72 h; active compounds read low; in the data active = activity change below about -60%; inconclusive = no clear call, values can overlap the other calls; inactive = above about -39%; note: % is set by controls: 0 for no effect and ±100 for the full control effect
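Cell-based, HFFs, 1000 cells/well, 16 h 37C; cpds in DMSO + HCMV-luc, MOI 1 PFU/cell; 72 h 37C; OneGlo luminescence after 5 min RT; norm. to buffer vs Salinomycin 10uM.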
Pf growth 96h: Primary qHTS for delayed death inhibitors of the malarial parasite plastid, 96 hour incubation. P. falciparum luciferase reporter growth, 96 h. Potency, µM (highest dose often 28.7 µM), without a hit: top-dose activity change, negative = inhibition, actives largely listed as inhibitors. hit rate 6.9% among 320,000; note: potency is the fitted concentration of half-maximal effect; % is set by controls: 0 for no effect and ±100 for the full control effect
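Erythrocytes infected with luciferase-expressing P. falciparum were dispensed at 2% hematocrit and 0.05% parasitemia (final), then incubated with compounds 96 hours at 37 C in 5% CO2. Luminescence after detection reagent addition reported growth.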
* marks the source's active call; other numbers are inactive results; i = inactive; ? = inconclusive; . = not tested or not shown; ! = not confirmed by another sample; [ ] = dose if it differs, or a comment. Unless noted, calls come from the whole dose curve; as a rule, active = well fitted inhibition curve with a large enough effect; inconclusive = small, poorly fitted or top-dose-only effect, or another doubt; inactive = no such curve, though single readings can be large or run the other way.

SMILES | Cycloheximide cs | Pf growth 48h | Shiga toxin inh | HCV inh | HCMV antiviral | Pf growth 96h
COc1ccc(-c2cc3nc(C)cc(NCCO)n3n2)cc1 | 22* | -28% | 24 | -14% | -7 | 4.7µM*
CCOc1ccc(CCNC(=O)C2CCN(S(=O)(=O)N3CC(C)CC(C)C3)CC2)cc1OCC (stereo unspecified) | -5 | -19% | -1 | -17% | ? | -12%
COc1ccc(S(=O)(=O)N2CCC(C(=O)Nc3ccccc3N3CCCCC3)CC2)cc1OC | 3 | 0% | -2 | ? | 28 | 8.3µM*
Cc1nnc(SCC(=O)Nc2nsc(-c3ccc(C(C)(C)C)cc3)n2)s1 | 23* | . | 32 | 3% | -25 | ?
CCn1c2ccccc2c2cc(NC(=O)c3cccc(OC)c3)ccc21 | 20* | ? | 95* | 11µM* | 45 | -35%
Cn1c(SCC(=O)N2c3ccccc3CCc3ccccc32)nnc1-c1ccc(O)cc1 | 3 | 12µM* | 36 | 7% | -27 | -15%
N#Cc1ccc(NC(=O)CSc2nc3[nH]c(=O)cc(O)c3s2)cc1 | . | ? | . | 25% | -92* | 1.5µM*
CCn1c(=S)sc2c(=O)n(CC(=O)Nc3cc(OC)ccc3OC)c(C)nc21 | -2 | 9% | -7 | -17% | -17 | 27%
O=C(Nc1ccnn1C1CCN(CC2CC=CCC2)CC1)c1ccccc1Cl (stereo unspecified) | -6 | ? | -8 | 1% | 12 | 3%
Cc1cc(=O)oc2c3c(cc(OCC(=O)NC4CC4)c12)OC(C)(C)CC3 | 1 | ? | -4 | ? | -3 | 15µM*
Cn1nnnc1SCCNCc1ccc(OCc2ccccc2)cc1 | . | . | . | . | -1 | .
CCOC(=O)c1c(C)nc(C)c(C(=O)OCC)c1-c1cccc([N+](=O)[O-])c1 | . | . | . | . | 10 | .
O=C(CN1CCCN(Cc2ccc(F)cc2)S1(=O)=O)NCc1ccccc1Cl | . | . | . | . | 0 | .
CCOc1ccc(N(CC(=O)NN=C2CCN(C)CC2)S(=O)(=O)c2ccc(Br)cc2)cc1 | 14 | -3% | 1 | . | 18 | 15µM*
COc1ccc(NC(=O)n2ncc3c(C)cccc32)cc1OC | 36* | 117% | 63* | -25% | 89 | 4%
O=C(NCCNCCO)C1(C(F)(F)F)C/C(=C\CCO)CCCO1 (stereo unspecified) | 14 | . | -2 | 30% | -8 | .
Cc1ccc(N=c2ssnc2Cl)cc1 | 26* | 13% | 33 | 10% | -20 | -8%
Oc1ccc(C[C@@H]2CNC(=S)N2CCCCC2CCCCC2)cc1 | 1 | ? | -6 | -28% | -31 | ?
COc1cc(/C=N/Nc2nc(Nc3ccc(C)cc3)nc(-n3nc(C)cc3C)n2)cc(OC)c1OC | 7 | . | 109* | ? | 21 | 1.9µM*
O=C(Nc1ccc(Cc2ccncc2)cc1)c1cc([N+](=O)[O-])ccc1N1CCOCC1 | -1 | ? | -19 | -11% | ? | 25%
O=C(Nc1ccc(CN2CCOCC2)cc1)c1ccccc1F | 42* | 309% | 92* | 12% | 80 | 417%
CCCN(CCC)CCNC(=O)Cn1ncc2c([nH]c3ccc(C)cc32)c1=O | . | . | . | . | 13 | .
COc1ccccc1Nc1ncnc2c1cnn2-c1cccc(C)c1 | 51* | 77% | 83* | ? | 30 | 6%[5.75 µM]
CCOC(=O)N1CCN(C(=O)c2ccc3c(c2)ncn3C2CCCC2)CC1 | 0 | -13% | -13 | 22% | -62* | 11%
c1csc(C2Nc3ccccc3-c3nc4ccccc4n32)c1 (stereo unspecified) | 52* | ? | 124* | -16% | -1 | ?
SMILES | Cycloheximide cs | Pf growth 48h | Shiga toxin inh | HCV inh | HCMV antiviral | Pf growth 96h
O=C(Nc1ccc2oc(-c3ccccc3F)nc2c1)c1ccccc1F | 30* | 73% | 48* | ? | 25 | -16%
O=C(NNC(=O)c1cccc2ccccc12)c1ccco1 | 3 | 4% | -13 | 25% | 13 | 6%
CC(=O)Nc1ccc(OCC(=O)NCc2ccc3c(c2)OCO3)cc1 | 5 | ? | 2 | 1% | 28 | 6%
CCc1c(C(=O)NNC(=S)NCC(C)C)csc1C | -2 | 9% | -9 | 12% | 17 | 6%
O=C(Nc1cccc(S(=O)(=O)N2CCCCC2)c1)Nc1ccc(Cl)cc1Cl | -2 | 1% | -17 | ? | -100* | ?
CC(=O)O[C@@H]1[C@H](OC(=O)CC(C)C)c2c(ccc3ccc(=O)oc23)OC1(C)C | -4 | -15% | -14 | ? | -8 | ?
COc1ccccc1CN1C(=NC(=O)CCC2CCCC2)SC2CS(=O)(=O)CC21 (stereo unspecified) | -2 | ? | -4 | 2% | -22 | ?
O=C(Nc1ccc(Cl)cc1)c1cc(Br)ccc1OCC(=O)N1CCOCC1 | 9 | -30% | -33 | ? | -9 | 5%
N#C[C@H]1[C@H](c2ccccc2)[C@](C#N)(C(=O)c2ccccc2)[C@@H]2C=Cc3ccccc3N21 | 42* | ? | 55 | . | . | -13%
CCN(C[C@H]1N[C@@](Cc2ccccc2)(C(=O)OC)[C@H]2C(=O)N(C)C(=O)[C@@H]12)C(=O)Nc1ccc(C(F)(F)F)cc1 | . | . | . | 13% | 15 | .
CC(NS(=O)(=O)c1ccc2c(c1)CC(=O)N2C)c1ccccc1 (stereo unspecified) | -12 | -11% | -8 | 6% | -6 | ?
COc1ccc2oc3ccc(OC)cc3c(=O)c2c1 | 22* | 221% | 156 | -10% | 50 | 107%
C#CCOCCOCCOCCNc1nc(N2CCN(C(=O)CCCCCCCCCCNC(=O)Cn3cc(C[C@@H](C)O)nn3)CC2)nc(N2CCN(C(=O)CCCCCCCCCCNC(=O)[C@@H](CCSC)n3cc(CCO)nn3)CC2)n1 | . | 0.19µM* | . | -13% | . | 0.15µM*
COC(=O)Nc1ccc(SCC(=O)c2ccc(Cl)cc2)cc1 | 9 | 44% | 20 | -20% | -15 | ?
CCC(C)(C)NC(=O)CCCSc1nc2ccccc2s1 | 61* | 280% | 118* | -10% | -2 | 98%
CCOc1ccc(C(=O)NCC(c2ccco2)S(=O)(=O)c2ccc(C)cc2)cc1 (stereo unspecified) | . | . | . | . | 7 | .
CCOC(=O)c1ccc(-c2c(-c3ccc4c(c3)OCO4)noc2-c2ccsc2)cc1F | -1 | ? | -3 | 0% | 1 | ?
Nc1n[nH]c(-c2cccc([N+](=O)[O-])c2)n1 | -3 | 48% | -9 | -7% | -27 | 16%
CC(=O)c1cnc2nc(SCc3ccccc3C)nn2c1C | 18* | 58% | 21 | -8% | 15 | 8%
C/C(=N\NC(=O)c1ccc(Cl)cc1)c1ccc(Br)s1 | 29* | 7.4µM* | 90* | -8% | -20 | 2.6µM*
COc1ccc(CCn2c(=N)c(C(=O)NCC3CCCO3)cc3c(=O)n4ccccc4nc32)cc1OC (stereo unspecified) | 13 | ? | 9 | -17% | -110* | ?
Cc1ccc(NC(=O)COC(=O)c2cccc(S(=O)(=O)N3CCCCCC3)c2)cc1 | . | . | . | . | 44 | .
COc1cccc(/C=C2/Sc3ccc(C(=O)NC4CC4)cc3NC2=O)c1 | . | . | . | . | 5 | .

Source: PubChem BioAssay (National Center for Advancing Translational Sciences (NCATS))
